“And” between values parts separate entries of the source, which are not always exact repeats. Equal values may be shown once. The source made the active and inactive calls. Cut-off read from the data, not from the text of the source, unless noted: active = parasite load remaining mostly below about 12% (no sharp cut-off); inactive = mostly above about 10%.

The nature of experiment [1]: P. berghei load reduction in hepatocytes – cell-based, HepG2, luciferase luminescence, HepG2 viability, primary screen (AID 624349).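 Note: 100% = mean of DMSO negative control wells on the same plate.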 The conditions noted are these: P. berghei liver stage in HepG2, luciferase luminescence, concentration not given here; parasite load remaining: stronger effect = lower value; viability: measured here: HepG2 viability without parasites.
Experiment [2] can be described thus: EMT-state selective cytotoxicity in co-culture – imaging, PC-3E GFP, TEM4-18 mCherry, primary screen (AID 1345086;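 active = compounds killing one labelled cell type while sparing the other, by normalised counts and ratio limits, not self-fluorescent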;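 for all read-outs here: cells exposed to compound for 72 h before imaging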;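 for red/green cell ratio (normalised): normalised mesenchymal count divided by normalised epithelial count so high means epithelial killing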). The conditions noted are these: PC-3E GFP / TEM4-18 mCherry co-culture, imaging cell counts, at 1 µM; for red/green cell ratio (normalised): actives lie on both sides, counts scaled to control wells, 1 = unselective.
Experiment [3] can be described thus: viability loss with induced miR-34 in A549 – imaging, A549 dox-inducible miR-34, nuclei and caspase counts, primary screen (AID 1347080;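 active = compounds whose cell count with miR-34 switched on is under 0.7 times the count with it off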). The conditions noted are these: A549 miR-34 inducible, Hoechst nuclei count, 48 h.
Experiment [4] is described as follows: MELAS cybrid and Rieske KO viability enhancers – cell-based, MELAS cybrids, Rieske KO mouse fibroblasts, CellTiter-Glo, primary screen (AID 1508586;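 active = mean z-score across replicates of 1.96 or higher in either the MELAS or the Rieske mutant cell line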;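 note: z relative to plate mean and SD of compound and empty wells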). Particulars: low glucose. In general terms: In ATP-based viability assays light output follows the ATP content of the culture.
The nature of experiment [5]: compounds altering HSF1 focus formation in cells – imaging, Selleck Cancer Library (AID 1347162; in the data active = plate-normalised HSF1 focus index below about 0.46). Particulars: human cells, HSF1 nuclear foci imaging, at 10 µM; SSMD: measured here: HSF1 foci SSMD mean; cell count: measured here: cell number; plate-normalised HSF1 focus index: stronger effect = lower value.
The mark [6] stands for this setting: measured here: epithelial PC-3E GFP cell survival.
The mark [7] stands for this setting: measured here: mesenchymal TEM4-18 mCherry cell survival.
Setting [8] is: stronger effect = lower value, cell number ratio, induced over uninduced.
The mark [9] stands for this setting: measured here: relative caspase fold change +Dox/-Dox.
Setting [10] is: measured here: total cells with miR-34 induction, stronger effect = lower value.
Setting [11] is: measured here: total cells without miR-34 induction.

A word on the viability: it is a read-out of living cells in per cent, often relative to untreated cells. On to `COc1cc(NS(C)(=O)=O)ccc1Cc1c2ccccc2nc2ccccc12`, for which the parasite load remaining in experiment [1] was 41.6% (inactive). For the same compound, in experiment [1], the viability is 143%. Further, the red/green cell ratio (normalised) in experiment [2] was 0.96 (inactive). Further, the results for the normalised cell number in experiment [2] (setting [6]) and in experiment [2] (setting [7]) were 0.32 and 0.31, respectively. The fold change in experiment [3] (setting [8]) is 0.911 (inactive); in experiment [3] (setting [9]), 3.12. Besides, the cell count in experiment [3] (setting [10]) is 3640; in experiment [3] (setting [11]), 4000.

As to `O=C1O[C@H](C(O)CO)C(O)=C1O` (some centres undefined), the parasite load remaining in experiment [1] is 82.7% (inactive) and 21.4% (inactive). Also, the viability in experiment [1] was 69.6% and 79.3%. In experiment [2], the red/green cell ratio (normalised) is 1.21 (inactive). Besides, the values for the normalised cell number in experiment [2] (setting [6]) and in experiment [2] (setting [7]) were 1.04 and 1.26, respectively. The fold change in experiment [3] (setting [8]) is 0.918 (inactive); in experiment [3] (setting [9]) it was 4.48. The values for the cell count in experiment [3] (setting [10]) and in experiment [3] (setting [11]) were 12000 and 13100, respectively.

Regarding `O=C(OC[C@H]1O[C@H](OC(=O)c2cc(O)c(O)c(OC(=O)c3cc(O)c(O)c(O)c3)c2)[C@H](OC(=O)c2cc(O)c(O)c(OC(=O)c3cc(O)c(O)c(O)c3)c2)[C@@H](OC(=O)c2cc(O)c(O)c(OC(=O)c3cc(O)c(O)c(O)c3)c2)[C@@H]1OC(=O)c1cc(O)c(O)c(OC(=O)c2cc(O)c(O)c(O)c2)c1)c1cc(O)c(O)c(OC(=O)c2cc(O)c(O)c(O)c2)c1`, in experiment [1], the parasite load remaining is 58.2% (inactive) and 73.8% (inactive). Besides, in experiment [1], the viability was 119% and 101%. For the same compound, the red/green cell ratio (normalised) in experiment [2] is 1.23 (inactive). Further, the normalised cell number in experiment [2] (setting [6]) was 1.24; in experiment [2] (setting [7]) it was 1.52. Besides, the fold change in experiment [3] (setting [8]) is 0.602 (active); in experiment [3] (setting [9]), 1.46. For the same compound, the cell count in experiment [3] (setting [10]) was found to be 4260; in experiment [3] (setting [11]), 7070.

Consider `CC(=O)O[C@]1(C(C)=O)CCC2C3C=C(Cl)C4=CC(=O)CC[C@]4(C)C3CC[C@@]21C` (some centres undefined), for which the parasite load remaining in experiment [1] was 113% (inactive) and 26.4% (inactive). Moreover, the viability in experiment [1] is 84% and 106%. Moreover, in experiment [2], the red/green cell ratio (normalised) was 1.17 (inactive). Moreover, the results for the normalised cell number in experiment [2] (setting [6]) and in experiment [2] (setting [7]) were 1.04 and 1.21, respectively. In addition, the fold change in experiment [3] (setting [8]) was 0.904 (inactive); in experiment [3] (setting [9]), 1.11. In addition, the cell count in experiment [3] (setting [10]) was determined as 9770; in experiment [3] (setting [11]) it was 10800.

As to `CC1=C(C(=O)O)N2C(=O)[C@@H](NC(=O)C(N)c3ccc(O)cc3)[C@H]2SC1` (some centres undefined), the parasite load remaining in experiment [1] is 82.3% (inactive) and 62.8% (inactive). In addition, in experiment [1], the viability was 75.2% and 100%. Also, the red/green cell ratio (normalised) in experiment [2] was 1.2 (inactive). Moreover, the normalised cell number in experiment [2] (setting [6]) was 1.16; in experiment [2] (setting [7]) it was 1.4. Besides, the fold change is 0.948 (inactive) in experiment [3] (setting [8]) and 3.02 in experiment [3] (setting [9]). Also, the results for the cell count in experiment [3] (setting [10]) and in experiment [3] (setting [11]) were 12000 and 12700, respectively.

For the compound `CC(=O)OCC(=O)[C@@]12OC(C)(C)O[C@@H]1CC1C3C[C@H](F)C4=CC(=O)C=C[C@]4(C)[C@@]3(F)[C@@H](O)C[C@@]12C` (some centres undefined), the parasite load remaining in experiment [1] is 117% (inactive) and 83.7% (inactive). In addition, the viability in experiment [1] is 77.1% and 96.2%. Further, the red/green cell ratio (normalised) in experiment [2] is 1.1 (inactive). Also, the normalised cell number in experiment [2] (setting [6]) was 1.15; in experiment [2] (setting [7]), 1.26. In addition, the fold change in experiment [3] (setting [8]) was 0.893 (inactive); in experiment [3] (setting [9]), 0.979. In addition, the cell count was found to be 6960 in experiment [3] (setting [10]) and 7790 in experiment [3] (setting [11]).

Turning to `CO/N=C(/C(=O)N[C@@H]1C(=O)N2C(C(=O)O)=C(CSc3nc(=O)c(O)nn3C)CS[C@H]12)c1csc(N)n1`, the parasite load remaining in experiment [1] was 147% (inactive) and 79.9% (inactive) and 62.4% (inactive). For the same compound, the viability in experiment [1] is 82.1% and 106% and 101%. In addition, the red/green cell ratio (normalised) in experiment [2] is 1.22 (inactive). Further, the normalised cell number amounted to 1.02 in experiment [2] (setting [6]) and 1.24 in experiment [2] (setting [7]). In addition, the fold change in experiment [3] (setting [8]) was 0.888 (inactive); in experiment [3] (setting [9]) it was 3.26. Further, the cell count came to 11700 in experiment [3] (setting [10]) and 13200 in experiment [3] (setting [11]).

For the compound `C[C@H](N[C@@H](CCc1ccccc1)C(=O)O)C(=O)N1CCC[C@H]1C(=O)O`, the red/green cell ratio (normalised) in experiment [2] was 0.88 (inactive). Besides, the normalised cell number in experiment [2] (setting [6]) amounted to 1.17; in experiment [2] (setting [7]), 1.03. For the same compound, the z-score in experiment [4] (MELAS cybrid survival, CellTiter-Glo 48 h, stronger effect = higher value) was 0.249 (inactive); in experiment [4] (Rieske KO mouse fibroblast survival, CellTiter-Glo 72 h), -0.206.

For `O=C1[C@H](CCC(O)c2ccc(F)cc2)[C@@H](c2ccc(O)cc2)N1c1ccc(F)cc1` (some centres undefined), in experiment [1], the parasite load remaining is 127% (inactive) and 58.1% (inactive). Further, in experiment [1], the viability is 82.3% and 90.7%. Moreover, the red/green cell ratio (normalised) in experiment [2] is 1.19 (inactive). Moreover, the normalised cell number in experiment [2] (setting [6]) turned out to be 0.87; in experiment [2] (setting [7]) it was 1.03. In addition, the fold change in experiment [3] (setting [8]) was 0.905 (inactive); in experiment [3] (setting [9]), 1.79. For the same compound, the cell count in experiment [3] (setting [10]) was determined as 11700; in experiment [3] (setting [11]), 12900.

On to `C[C@H]1O[C@@H](O[C@H]2[C@@H](O)C[C@H](O[C@H]3[C@@H](O)C[C@H](O[C@H]4CC[C@]5(C)C6CC[C@]7(C)[C@@H](C8=CC(=O)OC8)CC[C@]7(O)C6CC[C@@H]5C4)O[C@@H]3C)O[C@@H]2C)C[C@H](O)[C@@H]1O` (some centres undefined), for which the parasite load remaining in experiment [1] is 0.925% (inactive) and 0.995% (inactive). Besides, the viability in experiment [1] is 37.2% and 52.3%. In experiment [2], the red/green cell ratio (normalised) was 0.46 (inactive). Further, the normalised cell number in experiment [2] (setting [6]) turned out to be 0.15; in experiment [2] (setting [7]), 0.07. The results for the fold change in experiment [3] (setting [8]) and in experiment [3] (setting [9]) were 0.424 (active) and 1.53, respectively. Further, the cell count in experiment [3] (setting [10]) was determined as 190; in experiment [3] (setting [11]), 450.

`CC1(C)O[C@@H]2CC3C4C[C@H](F)C5=CC(=O)C=C[C@]5(C)[C@@]4(F)[C@@H](O)C[C@]3(C)[C@]2(C(=O)CO)O1` (some centres undefined): in experiment [1], the parasite load remaining was 74.8% (inactive). Further, the viability in experiment [1] came out at 92.9%. Also, the red/green cell ratio (normalised) in experiment [2] is 1.12 (inactive). The normalised cell number was 1.2 in experiment [2] (setting [6]) and 1.35 in experiment [2] (setting [7]). The fold change in experiment [3] (setting [8]) was 0.898 (inactive); in experiment [3] (setting [9]), 0.891. The cell count in experiment [3] (setting [10]) was found to be 7030; in experiment [3] (setting [11]), 7830.

`CNCC[C@@H](Oc1ccccc1)c1ccccc1`: in experiment [1], the parasite load remaining is 48% (inactive). Also, in experiment [1], the viability was 116%. Also, the red/green cell ratio (normalised) in experiment [2] was 1.13 (inactive). The normalised cell number in experiment [2] (setting [6]) turned out to be 1.27; in experiment [2] (setting [7]), 1.44. The fold change in experiment [3] (setting [8]) was 0.971 (inactive); in experiment [3] (setting [9]), 1.23. Moreover, the cell count was 10900 in experiment [3] (setting [10]) and 11200 in experiment [3] (setting [11]).

In the case of `CC(=O)O[C@@]12CO[C@@H]1C[C@H](O)[C@@]1(C)C(=O)[C@H](O)C3=C(C)[C@@H](OC(=O)[C@H](O)[C@@H](NC(=O)OC(C)(C)C)c4ccccc4)C[C@@](O)([C@@H](OC(=O)c4ccccc4)C12)C3(C)C` (some centres undefined), in experiment [2], the red/green cell ratio (normalised) was 1.12 (inactive). Moreover, the normalised cell number in experiment [2] (setting [6]) came out at 0.16. The compound further returned a normalised cell number in experiment [2] (setting [7]) of 0.18. Besides, in experiment [5], the SSMD worked out at 1.92, the cell count came out at 6830 and the plate-normalised HSF1 focus index was 1.1 (inactive).

For the compound `C[C@]12CCC(=O)C=C1C=CC1C2CC[C@@]2(C)C1CC[C@@]21CCC(=O)O1` (some centres undefined), the parasite load remaining in experiment [1] was 99.9% (inactive) and 38.4% (inactive). For the same compound, the viability in experiment [1] is 91.3% and 97%. Moreover, the red/green cell ratio (normalised) in experiment [2] is 0.76 (inactive). Further, the normalised cell number is 1.2 in experiment [2] (setting [6]) and 0.92 in experiment [2] (setting [7]). Further, the fold change in experiment [3] (setting [8]) was 0.895 (inactive); in experiment [3] (setting [9]), 1.44. Moreover, the cell count was 11200 in experiment [3] (setting [10]) and 12500 in experiment [3] (setting [11]).

The values above are taken from PubChem BioAssay.
